The supplement of paper PMC10849652
About 8,800 targets were measured; listed, in parts, are those with a hit and a random draw of the rest. About 0.5% of all pairs of compound and target were hits. A number with no mark means an inactive call.

Tests used:
Assay in all cases: log2 fold change, soluble protein after heating vs DMSO (PISA); higher = thermal stabilisation; K562 lysate, 10 uM; active = over 0.2 and 3.5 SD of the protein, either way, in both replicates (recomputed)
nilotinib = compound: Cc1cn(-c2cc(NC(=O)c3ccc(C)c(Nc4nccc(-c5cccnc5)n4)c3)cc(C(F)(F)F)c2)cn1 [nilotinib]
Outline: (§1)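 K562 pellets were dounce-homogenised in PBS pH 7.4 containing 1 mM MgCl2, and the crude extract, at 1 mg/mL protein, was exposed to 10 μM compound for 30 min. Aliquots were heated for 3 min across 48°C-58°C, pooled, brought to 0.5% NP-40 at 4°C and spun at 21,000xg for 90 min, with the supernatant taken as soluble protein. TMTpro 16plex LC-MS/MS with equalised channel sums quantified that protein. Values are log-two fold changes in thermal stability relative to solvent controls, taken from duplicates.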

[1] = compound: Cc1nc(Nc2n[nH]c3c2CN(C(=O)N[C@H](CN(C)C)c2ccccc2)C3(C)C)c2sccc2n1
Outline: as §1

dasatinib = compound: Cc1nc(Nc2ncc(C(=O)Nc3c(C)cccc3Cl)s2)cc(N2CCN(CCO)CC2)n1 [dasatinib]
Outline: as §1

[2] = compound: Cc1ncc(-c2ccnc(Nc3ccc(S(C)(=O)=O)cc3)n2)n1C(C)C
Outline: as §1

[3] = compound: Cn1cc(-c2ccc3c(c2)CCN3C(=O)Cc2cccc(C(F)(F)F)c2)c2c(N)ncnc21
Outline: as §1

quisinostat = compound: Cn1cc(CNCC2CCN(c3ncc(C(=O)NO)cn3)CC2)c2ccccc21 [quisinostat]
Outline: as §1

tipifarnib = compound: Cn1cncc1[C@@](N)(c1ccc(Cl)cc1)c1ccc2c(c1)c(-c1cccc(Cl)c1)cc(=O)n2C [tipifarnib]
Outline: as §1

[4] = compound: NC(=O)Nc1cc(-c2cccc(F)c2)sc1C(=O)N[C@H]1CCCNC1
Outline: as §1

[5] = compound: NC(=O)c1cnc(N[C@@H]2CCCC[C@@H]2N)nc1Nc1cccc(-n2nccn2)c1
Outline: as §1

[6] = compound: NC1(c2ccc(-c3nc4ccn5c(=O)[nH]nc5c4cc3-c3ccccc3)cc2)CCC1
Outline: as §1

Chain of UniProt P53355 (P53355 whole entry, looked up): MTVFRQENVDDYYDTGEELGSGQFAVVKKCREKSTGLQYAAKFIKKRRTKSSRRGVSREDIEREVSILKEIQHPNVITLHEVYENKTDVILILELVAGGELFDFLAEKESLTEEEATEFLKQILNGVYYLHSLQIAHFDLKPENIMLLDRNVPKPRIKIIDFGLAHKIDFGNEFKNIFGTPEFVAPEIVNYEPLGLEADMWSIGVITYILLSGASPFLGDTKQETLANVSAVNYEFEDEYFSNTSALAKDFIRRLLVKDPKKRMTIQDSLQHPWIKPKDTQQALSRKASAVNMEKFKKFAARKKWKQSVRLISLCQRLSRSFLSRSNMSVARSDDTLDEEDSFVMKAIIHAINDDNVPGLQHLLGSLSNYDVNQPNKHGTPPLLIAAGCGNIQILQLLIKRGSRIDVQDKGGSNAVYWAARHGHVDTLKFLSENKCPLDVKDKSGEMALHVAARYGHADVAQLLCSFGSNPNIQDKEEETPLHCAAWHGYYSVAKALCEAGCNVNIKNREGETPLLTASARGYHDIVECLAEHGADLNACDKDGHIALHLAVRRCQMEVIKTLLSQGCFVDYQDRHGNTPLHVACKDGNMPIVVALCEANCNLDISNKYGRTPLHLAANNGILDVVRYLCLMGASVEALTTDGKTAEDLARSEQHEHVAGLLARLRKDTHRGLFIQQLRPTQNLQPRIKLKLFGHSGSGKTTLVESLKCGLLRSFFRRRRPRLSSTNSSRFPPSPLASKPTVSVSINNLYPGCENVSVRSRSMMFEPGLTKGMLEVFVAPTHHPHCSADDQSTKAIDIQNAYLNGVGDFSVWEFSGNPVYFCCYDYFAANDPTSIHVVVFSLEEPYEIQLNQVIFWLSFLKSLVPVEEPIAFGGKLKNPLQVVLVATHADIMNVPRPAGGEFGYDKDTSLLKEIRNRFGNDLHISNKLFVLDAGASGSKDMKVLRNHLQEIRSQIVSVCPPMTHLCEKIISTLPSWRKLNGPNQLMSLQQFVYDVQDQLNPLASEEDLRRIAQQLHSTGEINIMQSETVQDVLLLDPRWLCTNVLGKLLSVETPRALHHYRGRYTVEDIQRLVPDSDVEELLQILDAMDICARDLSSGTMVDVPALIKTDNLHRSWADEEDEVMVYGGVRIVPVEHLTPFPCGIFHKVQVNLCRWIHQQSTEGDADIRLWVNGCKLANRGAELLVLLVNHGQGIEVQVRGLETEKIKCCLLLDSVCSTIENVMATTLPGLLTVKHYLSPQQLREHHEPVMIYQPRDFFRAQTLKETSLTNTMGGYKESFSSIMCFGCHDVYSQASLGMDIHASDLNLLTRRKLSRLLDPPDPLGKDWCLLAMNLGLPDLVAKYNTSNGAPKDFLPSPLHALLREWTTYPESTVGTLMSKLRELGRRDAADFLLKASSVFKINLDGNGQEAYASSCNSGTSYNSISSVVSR
Chain of UniProt O75534 (O75534 whole entry, looked up): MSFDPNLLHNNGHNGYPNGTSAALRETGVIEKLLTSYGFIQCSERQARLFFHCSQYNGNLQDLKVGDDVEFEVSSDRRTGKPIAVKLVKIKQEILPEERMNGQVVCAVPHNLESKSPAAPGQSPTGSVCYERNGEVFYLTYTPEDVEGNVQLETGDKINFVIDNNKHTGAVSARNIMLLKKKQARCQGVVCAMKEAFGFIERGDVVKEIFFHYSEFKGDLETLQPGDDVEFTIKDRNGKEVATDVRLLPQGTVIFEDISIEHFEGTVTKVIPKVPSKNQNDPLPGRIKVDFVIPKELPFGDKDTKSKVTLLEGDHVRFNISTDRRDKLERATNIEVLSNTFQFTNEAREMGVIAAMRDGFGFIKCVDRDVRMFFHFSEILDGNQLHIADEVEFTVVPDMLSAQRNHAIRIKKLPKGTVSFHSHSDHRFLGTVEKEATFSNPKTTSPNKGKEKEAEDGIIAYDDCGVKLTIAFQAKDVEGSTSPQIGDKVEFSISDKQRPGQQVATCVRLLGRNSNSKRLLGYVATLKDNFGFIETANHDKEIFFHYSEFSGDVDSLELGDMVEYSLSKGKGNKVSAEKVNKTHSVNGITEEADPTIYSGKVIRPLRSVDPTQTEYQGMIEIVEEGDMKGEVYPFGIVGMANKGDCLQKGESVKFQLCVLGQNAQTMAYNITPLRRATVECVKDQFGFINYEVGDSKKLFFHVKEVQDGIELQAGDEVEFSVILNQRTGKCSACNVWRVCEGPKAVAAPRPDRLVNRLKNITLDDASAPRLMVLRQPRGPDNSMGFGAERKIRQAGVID
Chain of UniProt Q96LJ7 (Q96LJ7 whole entry, looked up): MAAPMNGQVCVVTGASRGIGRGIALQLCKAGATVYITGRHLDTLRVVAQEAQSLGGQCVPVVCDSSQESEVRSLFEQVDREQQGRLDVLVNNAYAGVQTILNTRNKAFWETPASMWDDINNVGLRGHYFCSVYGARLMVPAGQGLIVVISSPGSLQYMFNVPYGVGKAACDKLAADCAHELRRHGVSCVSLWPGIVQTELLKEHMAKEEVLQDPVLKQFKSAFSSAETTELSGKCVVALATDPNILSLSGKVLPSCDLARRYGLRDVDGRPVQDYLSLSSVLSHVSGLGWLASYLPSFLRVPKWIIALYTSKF
Chain of UniProt O15247 (O15247 whole entry, looked up): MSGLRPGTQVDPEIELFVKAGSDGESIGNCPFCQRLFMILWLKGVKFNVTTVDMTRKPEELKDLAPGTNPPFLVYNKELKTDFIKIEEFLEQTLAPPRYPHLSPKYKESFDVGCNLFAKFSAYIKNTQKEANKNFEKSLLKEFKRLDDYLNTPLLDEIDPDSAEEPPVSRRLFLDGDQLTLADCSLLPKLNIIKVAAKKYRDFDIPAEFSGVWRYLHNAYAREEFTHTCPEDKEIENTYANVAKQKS
Chain of UniProt Q8IWF6 (Q8IWF6 whole entry, looked up): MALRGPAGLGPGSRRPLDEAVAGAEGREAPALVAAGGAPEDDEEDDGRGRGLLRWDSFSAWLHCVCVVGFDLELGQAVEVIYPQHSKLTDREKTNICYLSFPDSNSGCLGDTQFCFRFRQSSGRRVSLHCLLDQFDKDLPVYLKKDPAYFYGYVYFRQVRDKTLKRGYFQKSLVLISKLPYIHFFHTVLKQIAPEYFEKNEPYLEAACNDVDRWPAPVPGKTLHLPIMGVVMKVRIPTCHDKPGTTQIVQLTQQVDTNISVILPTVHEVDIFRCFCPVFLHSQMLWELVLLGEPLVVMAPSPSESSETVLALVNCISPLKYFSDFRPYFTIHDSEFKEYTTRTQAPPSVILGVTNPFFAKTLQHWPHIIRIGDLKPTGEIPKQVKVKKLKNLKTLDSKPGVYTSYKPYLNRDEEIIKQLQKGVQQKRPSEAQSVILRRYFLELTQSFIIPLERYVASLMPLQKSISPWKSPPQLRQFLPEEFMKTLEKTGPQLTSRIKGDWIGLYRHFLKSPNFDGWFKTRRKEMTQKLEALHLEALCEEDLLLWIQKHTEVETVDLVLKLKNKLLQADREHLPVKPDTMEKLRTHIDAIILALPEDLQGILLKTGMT
Chain of UniProt P68400 (P68400 whole entry, looked up): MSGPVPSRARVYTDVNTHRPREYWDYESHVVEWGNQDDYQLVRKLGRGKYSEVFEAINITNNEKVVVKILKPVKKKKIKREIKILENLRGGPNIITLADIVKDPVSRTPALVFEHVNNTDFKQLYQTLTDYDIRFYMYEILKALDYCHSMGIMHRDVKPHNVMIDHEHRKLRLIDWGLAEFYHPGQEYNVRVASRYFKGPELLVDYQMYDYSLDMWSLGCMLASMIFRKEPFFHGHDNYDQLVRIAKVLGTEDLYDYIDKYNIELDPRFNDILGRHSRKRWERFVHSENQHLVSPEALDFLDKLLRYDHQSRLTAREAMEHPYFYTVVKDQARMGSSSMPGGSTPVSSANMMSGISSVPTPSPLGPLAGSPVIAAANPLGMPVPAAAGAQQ
Chain of UniProt Q92989 (Q92989 whole entry, looked up): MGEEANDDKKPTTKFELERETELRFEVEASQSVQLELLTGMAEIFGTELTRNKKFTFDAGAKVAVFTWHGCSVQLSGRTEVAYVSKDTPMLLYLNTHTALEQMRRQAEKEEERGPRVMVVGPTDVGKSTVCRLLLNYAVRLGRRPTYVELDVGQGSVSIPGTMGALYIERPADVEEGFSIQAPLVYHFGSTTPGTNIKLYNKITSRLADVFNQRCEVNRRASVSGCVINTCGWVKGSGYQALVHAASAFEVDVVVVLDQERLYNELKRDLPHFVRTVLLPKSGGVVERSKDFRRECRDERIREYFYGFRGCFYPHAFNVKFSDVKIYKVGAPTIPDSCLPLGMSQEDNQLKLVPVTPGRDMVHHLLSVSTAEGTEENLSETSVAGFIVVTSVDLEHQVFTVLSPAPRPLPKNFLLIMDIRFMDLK
Chain of UniProt Q9H2P9 (Q9H2P9 whole entry, looked up): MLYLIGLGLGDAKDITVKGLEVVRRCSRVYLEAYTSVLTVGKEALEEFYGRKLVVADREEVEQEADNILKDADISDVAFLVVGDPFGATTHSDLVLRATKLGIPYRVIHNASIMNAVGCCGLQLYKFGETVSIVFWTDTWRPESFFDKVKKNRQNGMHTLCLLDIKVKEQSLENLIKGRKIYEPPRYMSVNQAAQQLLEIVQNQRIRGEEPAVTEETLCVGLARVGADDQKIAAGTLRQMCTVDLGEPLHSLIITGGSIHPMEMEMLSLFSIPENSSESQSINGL
Chain of UniProt P17661 (P17661 whole entry, looked up): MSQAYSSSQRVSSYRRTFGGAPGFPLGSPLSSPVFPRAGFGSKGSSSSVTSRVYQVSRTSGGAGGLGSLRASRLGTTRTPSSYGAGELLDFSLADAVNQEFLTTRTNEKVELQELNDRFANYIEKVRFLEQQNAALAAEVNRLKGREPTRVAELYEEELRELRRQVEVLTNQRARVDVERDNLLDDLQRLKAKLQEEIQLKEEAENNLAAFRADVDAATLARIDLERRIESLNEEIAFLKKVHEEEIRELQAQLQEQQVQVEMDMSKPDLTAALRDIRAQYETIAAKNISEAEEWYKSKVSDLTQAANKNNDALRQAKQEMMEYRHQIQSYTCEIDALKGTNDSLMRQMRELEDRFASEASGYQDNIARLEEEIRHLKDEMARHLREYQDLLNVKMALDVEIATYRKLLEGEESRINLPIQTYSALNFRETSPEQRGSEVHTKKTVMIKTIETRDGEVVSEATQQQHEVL

Row | Target | log2 fold change (nilotinib) | log2 fold change [1] | log2 fold change (dasatinib) | log2 fold change [2] | log2 fold change [3] | log2 fold change (quisinostat) | log2 fold change (tipifarnib) | log2 fold change [4] | log2 fold change [5] | log2 fold change [6]
1 | DCP1A (UniProt Q9NPI6) | 0.022 | 0.117 | -0.052 | -0.023 | -0.001 | -0.042 | 0.039 | 0.008 | -0.041 | -0.03
2 | DHRS13 (UniProt Q6UX07) | 0.133 | 0.385 | 0.048 | -0.142 | 0.142 | 0.078 | -0.223 | -0.011 | -0.08 | -0.121
3 | COQ8A (UniProt Q8NI60) | 0.091 | -0.013 | 0.394 | -0.211 | -0.05 | 0.082 | 0.032 | 0.051 | 0.348 | 0.004
4 | DARS (UniProt P14868) | 0.01 | -0.004 | -0.032 | -0.015 | 0.063 | -0.007 | 0.01 | 0.044 | -0.008 | 0.002
5 | DDA1 (UniProt Q9BW61) | 0.003 | 0.008 | -0.011 | -0.056 | 0.006 | -0.006 | -0.008 | -0.023 | -0.027 | 0.023
6 | DES (UniProt P17661) | 0.009 | -0.04 | -0.024 | 0.004 | -0.057 | -0.162 | -0.008 | 0 | 0.041 | 0.034
7 | DPH5 isoform 5 (UniProt Q9H2P9) | -0.01 | 0.289 | 0.418 (active) | 0.009 | 0.062 | 0.003 | 0.017 | -0.048 | -0.025 | 0.377 (active)
8 | CSNK2A1 (UniProt P68400) | -0.022 | 0.061 | 0 | 0.058 | -0.029 | 0.049 | -0.013 | 0.019 | 0.003 | -0.068
9 | DHRS1 (UniProt Q96LJ7) | -0.009 | -0.043 | 0.063 | -0.064 | -0.042 | 0.012 | 0.055 | -0.001 | 0.033 | -0.026
10 | CLP1 (UniProt Q92989) | -0.029 | 0.039 | -0.037 | -0.039 | 0.119 | -0.065 | -0.011 | 0.029 | -0.027 | 0.026
11 | DOCK8 (UniProt Q8NF50) | -0.007 | -0.023 | -0.045 | 0.04 | 0.058 | -0.053 | -0.033 | 0.032 | 0.016 | 0
12 | CIP2A (UniProt Q8TCG1) | -0.006 | 0.02 | -0.107 | 0.024 | 0.054 | -0.123 | 0.01 | 0.019 | 0.032 | -0.014
13 | CLIC2 (UniProt O15247) | 0.029 | -0.032 | -0.017 | 0.004 | -0.022 | -0.019 | -0.024 | 0.023 | 0.004 | -0.005
14 | DENND1B (UniProt Q6P3S1) | 0.042 | -0.073 | 0.073 | -0.05 | -0.09 | -0.16 | 0.017 | 0.211 | 0.2 | 0.209
15 | CLCN3 isoform 2 (UniProt P51790) | 0.017 | -0.018 | -0.012 | 0.006 | -0.008 | 0.01 | -0.012 | 0.04 | 0.022 | 0.024
16 | CSTF2 (UniProt P33240) | 0.031 | 0.038 | 0.03 | -0.017 | -0.029 | 0.033 | -0.021 | -0.013 | -0.007 | 0.052
17 | DENND6A (UniProt Q8IWF6) | 0.012 | -0.009 | 0.053 | 0.017 | 0.095 | -0.084 | -0.041 | 0.018 | -0.032 | -0.011

Row | Target | log2 fold change (nilotinib) | log2 fold change [1] | log2 fold change (dasatinib) | log2 fold change [2] | log2 fold change [3] | log2 fold change (quisinostat) | log2 fold change (tipifarnib) | log2 fold change [4] | log2 fold change [5] | log2 fold change [6]
18 | CWC22 (UniProt Q9HCG8) | 0.043 | 0.017 | -0.015 | 0.002 | 0.02 | 0.015 | 0 | 0.011 | 0.023 | -0.011
19 | DNM2 isoform 4 (UniProt P50570) | 0.078 | -0.018 | -0.095 | -0.03 | 0.162 | 0.025 | -0.12 | 0.088 | 0.044 | -0.181
20 | DICER1 (UniProt Q9UPY3) | 0.014 | -0.014 | -0.005 | 0.045 | -0.03 | -0.072 | 0 | 0.051 | 0.045 | -0.068
21 | CLUH, A0A494C0R8 | 0.026 | 0.146 | 0.028 | -0.022 | 0.015 | -0.165 | -0.033 | 0.022 | -0.045 | 0.046
22 | COL6A5 (UniProt A8TX70) | 0.134 | 0.009 | -0.11 | -0.185 | -0.038 | -0.377 | -0.236 | 0.017 | 0.051 | -0.014
23 | DAPK1 isoform 3 (UniProt P53355) | -0.061 | 0.017 | -0.052 | -0.146 | -0.049 | -0.135 | 0.056 | 0.812 (active) | -0.103 | -0.075
24 | CSDE1 isoform 4 (UniProt O75534) | 0.01 | -0.018 | -0.012 | 0.001 | 0.048 | 0.014 | 0.012 | 0.041 | -0.009 | -0.016
25 | CUL1 (UniProt Q13616) | 0.025 | 0.022 | 0.034 | 0.028 | 0.027 | 0.017 | 0.001 | -0.021 | -0.011 | -0.004
26 | DIAPH1 (UniProt O60610) | -0.003 | -0.009 | -0.019 | -0.009 | 0.006 | -0.006 | -0.006 | -0.006 | 0.002 | 0.008
27 | CLASP1 (UniProt Q7Z460) | -0.015 | 0.021 | -0.097 | 0.013 | 0.016 | -0.085 | -0.051 | -0.022 | 0.012 | -0.018
28 | DENND4A isoform 2 (UniProt Q7Z401) | -0.02 | -0.002 | -0.008 | 0.023 | 0.008 | -0.083 | -0.017 | 0.058 | 0.042 | 0.008
29 | CLIP1 isoform 2 (UniProt P30622) | 0.055 | -0.04 | 0.049 | -0.073 | -0.01 | -0.049 | 0.015 | -0.015 | 0.029 | -0.059
30 | DNM2 (UniProt P50570) | 0 | -0.015 | -0.045 | -0.016 | 0.028 | 0.016 | 0.011 | 0.034 | 0.037 | 0.009
31 | DNAH10 (UniProt Q8IVF4) | 0.017 | 0.014 | -0.026 | -0.024 | -0.026 | -0.251 | 0.025 | 0.012 | -0.017 | -0.072
32 | CYP51A1 (UniProt Q16850) | 0.124 | -0.026 | 0.048 | 0.034 | 0.083 | -0.021 | 0.664 (active) | -0.016 | -0.009 | -0.081
33 | DHFR (UniProt P00374) | 0.023 | -0.041 | -0.091 | 0.019 | 0.073 | -0.009 | -0.012 | 0.039 | -0.129 | -0.04
